Reference: ChEMBL document CHEMBL1157539, “Thousands of chemical starting points for antimalarial lead identification” (Nature, 2010)

What was measured:
Assay type in all cases: functional
Plasmodium falciparum [1] = experiment: GSK_TCMDC: Inhibition of Plasmodium falciparum 3D7 in whole red blood cells, using parasite LDH activity as an index of growth. Test compounds present at 2uM
Plasmodium falciparum [2] = experiment: GSK_TCMDC: Inhibition of Plasmodium falciparum Dd2 in whole red blood cells, using parasite LDH activity as an index of growth. Test compounds present at 2uM
HepG2 = experiment: GSK_TCMDC: Percent inhibition of human HepG2 cell line. Test compounds present at 10uM.

| SMILES | Inhibition (Plasmodium falciparum [1]) [%] | Inhibition (Plasmodium falciparum [2]) [%] | Inhibition (HepG2) [%] |
| --- | --- | --- | --- |
| O=C(Nc1ccc(OC2CCN(Cc3ccsc3)C2)c(Cl)c1)c1ccc2ncccc2c1.O=C(O)C(F)(F)F (stereo not given) | 88 | 10 | 84 |
| Cn1c2c(c3ccccc31)CN(CCC1(c3ccc(Cl)c(Cl)c3)CN(C(=O)c3ccccc3)CCO1)CC2 (stereo not given) | 97 | 88 | 10 |
| COc1ccc(C(=C(C)CC(C)C(=O)O)c2ccccc2)cc1 (stereo not given) | 95 | 0 | 6 |
| O=C(/C=C/c1ccc(Cl)c(Cl)c1)NCCCCCN1CC[C@H](NC(=O)Nc2ccc(Oc3ccccc3)cc2)C1 | 100 | 14 | 47 |
| CCCCCOc1ccc(C(=NC)N(CCCCC)CCCCC)c2ccccc12.I | 96 | 80 | 70 |
| CC(C)(C)c1cc(C(=O)N2CCN(c3ncnc4ccsc34)CC2)n(Cc2ccccc2)n1 | 95 | 83 | 2 |
| O=C(Nc1ccc(-c2ccc(CN3CCNCC3)cc2)cc1)c1cccc(Cl)c1.O=C(O)C(F)(F)F | 91 | 16 | 58 |
| O=C1O[C@H](c2ccccc2)[C@H](c2ccccc2)N(C(=O)OCc2ccccc2)[C@H]1Cc1ccccc1C1CCCC1 | 97 | 0 | 56 |
| Cc1cccc(C(=O)NCCCN2CCC(NC(=O)/C=C/c3ccc(Cl)c(Cl)c3)CC2)c1.O=C(O)C(F)(F)F | 98 | 23 | 39 |
| Cl.O=C(Nc1ccnc2ccccc12)NC1CCN(CCc2ccccc2)CC1 | 100 | 43 | 7 |
